Data from PubChem BioAssay (NCATS).
Where “and” joins values, the source holds several entries; their conditions need not be identical. Identical values can stand only once. Results filed as inconclusive are left out. Calls of active or inactive are those of the source. Unless noted, the call rests on the fitted dose curve; in most records, active means well fitted curve in either direction with a large enough effect (not every such curve was filed as active); inconclusive means small, poorly fitted or top-dose-only effect, or another doubt; inactive means flat fitted curve, though single readings scatter.

Key:
[1] = AP1 Signaling Pathway (AID 357);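 further: ME-180 reporter cells stimulated with EGF at its EC50 level; on the % scale 0 is the no-effect control and ±100 the full control effect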
Outline: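 Titration-series screen for positive or negative modulators of EC50 EGF-induced signaling in ME-180 cells carrying an AP-1-driven beta-lactamase reporter. After 5 hours at 37 degrees Celsius, CCF4 460nm/530nm emission ratio gave %Activity; AC50 values derived.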

[2] = biological target: Cytochrome P450 1A2 (Homo sapiens) (UniProt P05177); assay: p450-cyp1a2 (AID 410; calls by dose curve; further: potency means the concentration at half of the fitted maximal effect;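 on activity change, negative = inhibition: -100% = full effect of reference inhibitor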)
Outline: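 Luminescent readout of luciferin formed from Luciferin-ME by human CYP1A2; data normalized against complete inhibition by 57 uM furafylline. Enzyme 20nM, substrate 100uM at Km, 100mM KPO4 buffer, 60 min reaction at room temperature.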

[3] = Stat Signaling Pathway (AID 446); conditions: ME-180 (cervical carcinoma) SIE beta-lactamase reporter, IL-6 stimulated, 5 h;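 further: ME-180 cervical cancer cells given 40 pM IL-6 alongside compound; SIE-controlled beta-lactamase reporter measured as 460/530 nm FRET emission ratio; on the % scale 0 is the no-effect control and ±100 the full control effect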
Outline: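 IL-6/STAT signaling read in ME-180 cells via an SIE beta-lactamase reporter. Stimulus was 40 pM IL-6 (its AC50) for 5 hrs, so both activation and inhibition register.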

[4] = biological target: Glucocorticoid receptor (Homo sapiens) (UniProt P04150); assay: GR-GFP Redistribution (AID 450;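 active means compounds whose dose series gives a full or clear partial fitted curve of increased nuclear translocation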; further: potency means the concentration at half of the fitted maximal effect); conditions: U2OS GR-GFP nuclear translocation, laser cytometry, 2 h
[5] = biological target: Glucocorticoid receptor (Homo sapiens) (UniProt P04150); assay: GR-EFC Redistribution (AID 451; calls by dose curve; further: potency means the concentration at half of the fitted maximal effect); conditions: CHO-K1 GR-EFC translocation, beta-gal luminescence, 2 h
Outline: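 Translocation of GR-ED fusion to nuclear EA restores b-gal, read by luminescence after 1 h room-temperature detection. Engineered CHO-K1 biosensor cells, 1,000/well, exposed 2 h at 37 C to titrations up to 46 uM final.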

[6] = biological target: Mitogen-activated protein kinase 10 (Mus musculus) (UniProt Q61831); assay: JNK3 AlphaScreen Assay (AID 530);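 further: kinase came from lysate of stimulated human HepG2 cells; signal reports phosphorylation of biotinylated GST-cJun 1-79 at Ser73 with 10 µM ATP; on the % scale 0 is the no-effect control and ±100 the full control effect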
Outline: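 Compound titrations were preincubated 15 minutes at room temperature with substrate, antibody and pre-activated JNK3-containing HepG2 lysate. Reactions were started with 10 uM ATP and stopped with EDTA-containing bead buffer for AlphaScreen detection.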

[7] = NFAT Signaling Pathway (AID 444); conditions: Jurkat NFAT-bla M1, carbachol, beta-lactamase ratio, 5 h;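 further: carbachol stimulus at about its EC50 of 1 µM final; on the % scale 0 is the no-effect control and ±100 the full control effect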
Outline: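 Read-out: CCF4 FRET ratio (460 nm/530 nm) after 1 h RT dye loading, used for %activity and AC50 from titration series. Cells: Jurkat NFAT-β-lactamase/M1 line, treated with compound plus 1 uM carbachol for 5 h, 37 °C.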

[8] = Cell Viability - BJ (AID 421; calls by dose curve;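 further: potency means the concentration at half of the fitted maximal effect; cells exposed to compound for 40 hours at 37 °C before readout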); conditions: BJ fibroblast viability, qHTS
Outline: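 Quantitative HTS: ATP depletion in BJ cells after 40 hr compound exposure in complete culture medium, detected with CellTiter-Glo; AC50 from standard Hill fits.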

[9] = Cell Viability - Jurkat (AID 426;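 active means dose-dependent loss of cell ATP signal giving a full or clear fitted curve, ranked by lower potency value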; further: potency means the concentration at half of the fitted maximal effect); conditions: qHTS
Outline: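 qHTS, 1536-well; Jurkat E6-1, 5000 cells/well, complete medium; cpd 40 hr, 37 °C; CellTiter-Glo 20 min RT; luminescence. AC50 by Hill fit.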

[10] = Cell Viability - Hek293 (AID 427;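 active means compounds whose dose-response curve shows a full or clear partial loss of cell viability, called from curve shape rather than a numeric limit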;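 further: potency means the concentration at half of the fitted maximal effect; cells exposed to compound for 40 hours at 37 °C before reading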); conditions: qHTS
Outline: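 AC50 values derive from Hill-modelled concentration-response of ATP-based luminescence, normalized between DMSO-only and 100 uM tamoxifen controls. Cells were exposed in complete culture medium for 40 hr at 37 °C before detection.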

[11] = Cell Viability - HepG2 (AID 433; calls by dose curve;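 further: potency means the concentration at half of the fitted maximal effect; potency for ATP loss meaning cytotoxicity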); conditions: qHTS
Outline: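 Read-out is luciferase-based quantitation of cellular ATP as a measure of viable HepG2 cells after 40 h treatment at 37 °C. Signal decrease is scaled between DMSO-only and 100 uM tamoxifen controls, with AC50 fitted by the Hill equation.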

[12] = Cell Viability - MRC5 (AID 434; calls by dose curve;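 further: potency means the concentration at half of the fitted maximal effect; potency reflects cytotoxicity seen as loss of intracellular ATP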); conditions: MRC5 lung fibroblast viability, qHTS
Outline: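 qHTS cytotoxicity in human lung fibroblast MRC5 cells; 40 hr treatment, 37 °C; cellular ATP by luciferase luminescence; DMSO = 0%, 100 uM tamoxifen = 100% inhibition; Hill-fit AC50.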

[13] = Cell Viability - SK-N-SH (AID 435; calls by dose curve;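 further: potency means the concentration at half of the fitted maximal effect; compound exposure lasted 40 h at 37 °C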); conditions: SK-N-SH neuroblastoma cell viability qHTS
Outline: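 Luminescent ATP signal served as the viability read-out after 40 hours of compound treatment of human neuroblastoma SK-N-SH cells. Concentration-response data, scaled between DMSO and 100 uM tamoxifen, gave AC50 values by standard Hill modeling.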

[14] = Cell Viability - N2a (AID 540; active means well fitted curve in the direction sought with a large enough effect; an effect the other way counts as inactive or inconclusive;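 further: plate controls were DMSO alone for no effect and tamoxifen control for full effect; nearly all actives have a fitted effect of over 45% in size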); conditions: N2a mouse neuroblastoma cell viability; activity change, negative = cytotoxicity: at 92.2 µM (top of the series)
Outline: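 Luminescent ATP signal (CellTiter-Glo, 20 min at room temperature) served as the viability read-out after N2a cells were treated with compounds for 40 hours at 37 °C. Concentration-response data were fitted to the Hill equation for AC50.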

[15] = Cell Viability - NIH 3T3 (AID 541; active means well fitted curve in the direction sought with a large enough effect; an effect the other way counts as inactive or inconclusive;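 further: plate controls were DMSO alone for no effect and tamoxifen positive control for full effect; nearly all actives have a fitted effect of over 25% in size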); conditions: NIH 3T3 cell viability, qHTS; activity change, negative = cytotoxicity: at 92.2 µM (top of the series)
Outline: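 Luminescent ATP signal (CellTiter-Glo) served as the viability read-out after NIH 3T3 cells were exposed to compounds over a concentration range for 40 hr at 37 °C. Hill-equation modelling of concentration-response data gave AC50.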

[16] = Cell Viability - HUV-EC-C (AID 542; active means well fitted curve in the direction sought with a large enough effect; an effect the other way counts as inactive or inconclusive; further: on the % scale 0 is the no-effect control and ±100 the full control effect; nearly all actives have a fitted effect of over 35% in size)
Outline: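 qHTS cytotoxicity: HUV-EC-C, 1000 cells/well, 5 hr settle, compound 40 hr 37 °C, CellTiter-Glo, luminescence. AC50 via Hill equation.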

[17] = Cell Viability - H-4-II-E (AID 543; active means well fitted curve in the direction sought with a large enough effect; an effect the other way counts as inactive or inconclusive; further: on the % scale 0 is the no-effect control and ±100 the full control effect; nearly all actives have a fitted effect of over 35% in size)
Outline: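 Luminescent ATP signal (CellTiter-Glo) served as the viability read-out, with cytotoxicity seen as a concentration-dependent ATP drop. Cells were treated for 40 hours in complete medium. AC50 values derive from Hill-equation modelling.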

[18] = Cell Viability - SH-SY5Y (AID 544; active means well fitted curve in the direction sought with a large enough effect; an effect the other way counts as inactive or inconclusive;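 further: 0% = DMSO alone and -100% = 100 µM tamoxifen; nearly all actives have a fitted effect of over 55% in size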)
Outline: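 Luminescent ATP read-out (CellTiter-Glo) measures loss of viable SH-SY5Y neuroblastoma cells after 40 hr compound exposure at 37 °C. AC50 values derive from standard Hill modelling of qHTS concentration-response data.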

[19] = Cell Viability - Renal Proximal Tubule (AID 545; active means well fitted curve in the direction sought with a large enough effect; an effect the other way counts as inactive or inconclusive;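 further: 0% = DMSO only and -100% = 100 µM tamoxifen; nearly all actives have a fitted effect of over 40% in size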); conditions: renal proximal tubule cells viability; activity change, negative = cytotoxicity: at 91.7 µM (top of the series)
Outline: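 Luminescent ATP signal (CellTiter-Glo) served as the viability read-out after 40 hr compound exposure of freshly isolated rat proximal tubule cells at 37 °C. Concentration-dependent ATP loss was fitted with the Hill equation to give AC50.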

[20] = at 38 µM (top of the series) unless noted

Glucocorticoid receptor (Homo sapiens), sequence (P04150 whole entry, looked up, the tested form may be a part): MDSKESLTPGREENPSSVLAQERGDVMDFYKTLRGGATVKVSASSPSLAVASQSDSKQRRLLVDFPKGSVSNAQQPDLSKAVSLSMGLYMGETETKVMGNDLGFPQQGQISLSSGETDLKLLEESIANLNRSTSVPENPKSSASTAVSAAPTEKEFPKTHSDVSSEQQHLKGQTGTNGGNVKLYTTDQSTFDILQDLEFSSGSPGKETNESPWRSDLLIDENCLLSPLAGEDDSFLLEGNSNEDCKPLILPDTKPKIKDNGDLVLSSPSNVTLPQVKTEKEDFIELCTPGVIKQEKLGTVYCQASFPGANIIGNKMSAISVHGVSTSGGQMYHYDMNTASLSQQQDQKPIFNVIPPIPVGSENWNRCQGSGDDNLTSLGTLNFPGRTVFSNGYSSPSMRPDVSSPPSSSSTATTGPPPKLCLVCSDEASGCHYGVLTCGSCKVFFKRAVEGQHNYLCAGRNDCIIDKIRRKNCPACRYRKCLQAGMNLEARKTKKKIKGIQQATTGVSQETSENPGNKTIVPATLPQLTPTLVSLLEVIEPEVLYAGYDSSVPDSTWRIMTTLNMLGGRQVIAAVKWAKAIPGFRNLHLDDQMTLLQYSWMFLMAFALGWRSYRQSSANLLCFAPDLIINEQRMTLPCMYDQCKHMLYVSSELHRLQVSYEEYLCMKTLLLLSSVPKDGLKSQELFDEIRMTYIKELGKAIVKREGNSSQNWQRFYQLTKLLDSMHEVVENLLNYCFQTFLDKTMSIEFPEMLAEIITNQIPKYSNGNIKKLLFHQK
Cytochrome P450 1A2 (Homo sapiens), sequence (P05177 whole entry, looked up): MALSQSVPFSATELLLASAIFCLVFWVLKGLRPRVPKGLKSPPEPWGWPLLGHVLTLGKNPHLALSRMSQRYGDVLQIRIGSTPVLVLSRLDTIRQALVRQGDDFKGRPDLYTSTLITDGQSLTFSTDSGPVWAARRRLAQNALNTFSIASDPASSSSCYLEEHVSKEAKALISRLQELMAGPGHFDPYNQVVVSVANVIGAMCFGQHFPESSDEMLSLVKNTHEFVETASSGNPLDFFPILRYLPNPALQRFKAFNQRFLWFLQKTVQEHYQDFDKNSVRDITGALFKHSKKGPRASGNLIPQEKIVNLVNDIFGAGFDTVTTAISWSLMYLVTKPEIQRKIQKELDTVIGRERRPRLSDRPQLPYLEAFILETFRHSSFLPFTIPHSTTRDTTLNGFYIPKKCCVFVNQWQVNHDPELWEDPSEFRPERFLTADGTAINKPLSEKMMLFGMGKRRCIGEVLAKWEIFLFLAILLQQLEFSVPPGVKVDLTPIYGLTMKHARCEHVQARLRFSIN

CCCN(CCC)C1Cc2cc(OC)c(OC)cc2C1
inactive: outcome [1] | Potency [2] | activity, negative = inhibition [3, 20] 21.3% | Potency [4] > 46 µM | Potency [5] > 46 µM | outcome [6]

C[C@@H]1[C@@H]2Cc3ccc(O)cc3[C@@]1(C)CCN2CC1CC1
inactive: outcome [1] | Potency [2] | activity, negative = inhibition [3, 20] -18.1% | Potency [4] > 46 µM | Potency [5] > 46 µM | outcome [6]

CC(C)[C@@]1(NC(=O)[C@@H]2C[C@@H]3c4cccc5[nH]cc(c45)C[C@H]3N(C)C2)O[C@@]2(O)[C@@H]3CCCN3C(=O)[C@H](Cc3ccccc3)N2C1=O
inactive: outcome [1] | activity change, negative = inhibition [7, 20] -22.9% [at 17.2 µM] | activity, negative = inhibition [3, 20] -26.4% [at 17.2 µM] | Potency [4] > 20.6 µM

Clc1ccc(N2C[C@H]3CC[C@@H](C2)N3)nn1
inactive: outcome [1] | activity change, negative = inhibition [7, 20] -11.9% | activity, negative = inhibition [3, 20] 37.1% | Potency [4] > 46 µM | Potency [5] > 46 µM | outcome [6]

C[C@@H]1O[C@H](C[N+](C)(C)C)CS1
inactive: outcome [1] | Potency [2] | activity, negative = inhibition [3, 20] 19.2% | Potency [4] > 46 µM | Potency [5] > 46 µM | outcome [6]

NNC(N)=O
inactive: outcome [1] | Potency [8] > 92 µM | Potency [9] > 92 µM | Potency [10] > 92 µM | Potency [11] > 92 µM | Potency [12] > 92 µM | Potency [13] > 92 µM | activity, negative = inhibition [3, 20] 1.85% | Potency [4] > 46 µM | Potency [5] > 46 µM | Potency [14] | Potency [15] | Potency [16] | Potency [17] | Potency [18] | Potency [19]

C[N+]1(C)[C@@H]2CC[C@H]1CC(OC(=O)c1c[nH]c3ccccc13)C2 (stereo partly specified)
inactive: outcome [1] | Potency [2] | Potency [4] > 46 µM | Potency [5] > 46 µM | outcome [6]

C[C@@H](Cc1ccccc1)NCCC(c1ccccc1)c1ccccc1
inactive: outcome [1] | activity, negative = inhibition [3, 20] -3.28% [at 17.2 µM]

C[N+]1(C)CCN(c2ccccc2)CC1
inactive: outcome [1] | Potency [2] | activity, negative = inhibition ([3]; at 17.2 µM (top of the series)) -10% | activity, negative = inhibition ([3]; at 38 µM (top of the series)) -4.82% | Potency [4] > 46 µM and > 20.6 µM | Potency [5] > 46 µM | outcome [6]

C[C@H](N)CN1CCc2ccc(Br)cc21
inactive: outcome [1] | activity, negative = inhibition [3, 20] -29.5% | Potency [4] > 46 µM | Potency [5] > 46 µM

C[N+](C)(C)CC#CCN1CCCC1=O
inactive: outcome [1] | Potency [2] | Potency [4] > 46 µM | Potency [5] > 46 µM | outcome [6]

NC(N)=NOCC[C@H](N)C(=O)O
inactive: outcome [1] | activity change, negative = inhibition ([7]; at 17.2 µM (top of the series)) -0.483% | activity change, negative = inhibition ([7]; at 38 µM (top of the series)) 17% | activity, negative = inhibition [3, 20] 4.59% [at 17.2 µM] | Potency [4] > 46 µM and > 20.6 µM | Potency [5] > 46 µM and > 20.6 µM | outcome [6]

OCc1cnc[nH]1
inactive: outcome [1] | Potency [2] | activity change, negative = inhibition [7, 20] 7.81% | Potency [4] > 46 µM | Potency [5] > 46 µM

CC(=O)NBr
inactive: outcome [1] | Potency [2] | activity change, negative = inhibition [7, 20] -0.158% | Potency [4] > 46 µM | Potency [5] > 46 µM | outcome [6]

NCCc1ccc(S(=O)(=O)F)cc1
active: Potency [2] 15.8 µM
inactive: outcome [1] | activity change, negative = inhibition [7, 20] 2.53% | Potency [4] > 46 µM | Potency [5] > 46 µM

CCCn1c(=O)c2[nH]c(C3CCCC3)nc2n(CCCOC(=O)c2ccc(S(=O)(=O)F)cc2)c1=O
inactive: Potency [2] | activity change, negative = inhibition [7, 20] -34.5% | activity, negative = inhibition [3, 20] -25.7% | Potency [4] > 46 µM | Potency [5] > 46 µM

O=c1c2ccccc2[se]n1-c1ccccc1
inactive: outcome [1] | Potency [4] > 46 µM and > 20.6 µM | Potency [5] > 46 µM and > 20.6 µM
active: Potency [2] 3.98 µM and 794 nM

Cc1c2ccncc2c(C)c2c1[nH]c1ccccc12
active: Potency [2] 79.4 nM and 20 nM | activity, negative = inhibition [3, 20] 128% [activator] [at 17.2 µM] and 142% [activator] [at 17.2 µM]
inactive: outcome [1] | Potency [4] > 46 µM and > 20.6 µM | Potency [5] > 46 µM and > 20.6 µM

CNC(=O)OCC[N+](C)(C)C
inactive: outcome [1] | Potency [2] | activity change, negative = inhibition [7, 20] 3.8% | Potency [4] > 46 µM | Potency [5] > 46 µM

CCCN1CCc2cc(O)cc3c2[C@H]1Cc1ccc(O)c(O)c1-3
active: Potency [2] 12.6 µM
inactive: outcome [1] | activity, negative = inhibition [3, 20] 39.4% | Potency [4] > 46 µM | Potency [5] > 46 µM

Nc1ccc(CCN2CCN(c3cccc(C(F)(F)F)c3)CC2)cc1
active: Potency [2] 10 µM
inactive: outcome [1] | activity, negative = inhibition [3, 20] -17.7% | Potency [4] > 46 µM | Potency [5] > 46 µM | outcome [6]

C[N+](C)(C)CCOC(=O)CBr
inactive: outcome [1] | activity change, negative = inhibition [7, 20] 13.9% | activity, negative = inhibition [3, 20] -5.3% | Potency [4] > 46 µM | Potency [5] > 46 µM | outcome [6]
